From PubChem BioAssay (NCATS)
“And” between values parts separate entries of the source, which are not always exact repeats. Equal entries are not always repeated. Results filed as inconclusive are left out. Where a call stands in place of a potency, no number is given. Values without a mark were called inactive. The source made the active and inactive calls. Calls come from the whole dose curve; as a rule, active = well fitted curve in the direction sought with a large enough effect; inconclusive = small, poorly fitted or top-dose-only effect, or another doubt; inactive = no such curve, though single readings can be large; an effect the other way counts as inactive or inconclusive.

Key:
W2 = experiment: qHTS profiling for inhibitors of Plasmodium falciparum proliferation (AID 504749); note: nearly all actives have a fitted effect of over 60% in size; conditions: P. falciparum in erythrocytes, SYBR Green DNA, 72 h; series mostly up to 28.7 µM
Outline: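 Fluorescence of SYBR Green-bound parasite DNA, read at 485/535 nm, served as the growth measure. Infected erythrocytes were cultured with compound 72 h; artemisinin (0.29 uM) and DMSO wells defined the normalization range.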

KB-3-1 = experiment: Cytotoxic Profiling of Annotated Libraries Using Quantitative High-Throughput Screening (AID 1296008); conditions: Five cell lines viability, CellTiter-Glo ATP luminescence, 48-72 h; max response: hits give low values; note: nearly all actives have a fitted effect of over 60% in size
Outline: (§1)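 Compounds were pin-transferred onto cells and incubated 48 or 72 hr at 37 degree Celsius, 95% humidity. CellTiter-Glo was added, plates sat 10 min at room temperature, then ATP-coupled luminescence was imaged as the viability read-out.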

MCC-13 = experiment: qHTS assay to identify novel small-molecules to repurpose for Merkel cell carcinoma treatment (AID 1296009); conditions: MCC and control cell lines, CellTiter-Glo viability, 72 h; series mostly up to 46 µM; note: nearly all actives have a fitted effect of over 60% in size
Outline: (§2)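 Luminescence from CellTiter-Glo, read 10 min after addition at room temperature, reported viability following a 72 hr, 37 degree celsius treatment with NPC or MIPE compounds in titration; values normalized to plate controls.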

MKL-1 = experiment: as above; conditions: MCC and control cell lines, CellTiter-Glo viability, 72 h; series mostly up to 46 µM
Outline: as §2

MKL-2 = experiment: as above; conditions: MCC and control cell lines, CellTiter-Glo viability, 72 h; series mostly up to 46 µM
Outline: as §2

UISO = experiment: as above; conditions: MCC and control cell lines, CellTiter-Glo viability, 72 h; series mostly up to 46 µM
Outline: as §2

WaGa = experiment: as above; conditions: MCC and control cell lines, CellTiter-Glo viability, 72 h; series mostly up to 46 µM
Outline: as §2

Es-2 = experiment: Primary qHTS to identify gynecologic anti-cancer compounds using libraries of approved drugs and bioactive compounds (AID 1345084); conditions: Gynecologic cancer cell panel viability, ATPlite luminescence, 48 h; series mostly up to 57.5 µM; note: nearly all actives have a fitted effect of over 55% in size
Outline: (§3)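 In this quantitative HTS, cell killing is estimated from loss of ATP-dependent luciferase light. Cells see five compound concentrations over a 48 h exposure.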

HeLa = experiment: as above; conditions: Gynecologic cancer cell panel viability, ATPlite luminescence, 48 h; series mostly up to 57.5 µM
Outline: as §3

CRL-7250 = normal cell line; experiment: Cytotoxic Profiling of Annotated Libraries Using Quantitative High-Throughput Screening (AID 1296008); conditions: Five cell lines viability, CellTiter-Glo ATP luminescence, 48-72 h; max response: hits give low values; note: nearly all actives have a fitted effect of over 60% in size
Outline: as §1

HaCat [1] = experiment: as above; conditions: Five cell lines viability, CellTiter-Glo ATP luminescence, 48-72 h; max response: hits give low values
Outline: as §1

NIH3T3 = experiment: as above; conditions: Five cell lines viability, CellTiter-Glo ATP luminescence, 48-72 h; max response: hits give low values
Outline: as §1

MCC-26 = experiment: qHTS assay to identify novel small-molecules to repurpose for Merkel cell carcinoma treatment (AID 1296009); conditions: MCC and control cell lines, CellTiter-Glo viability, 72 h; series mostly up to 46 µM; note: nearly all actives have a fitted effect of over 60% in size
Outline: as §2

C33A = experiment: Primary qHTS to identify gynecologic anti-cancer compounds using libraries of approved drugs and bioactive compounds (AID 1345084); conditions: Gynecologic cancer cell panel viability, ATPlite luminescence, 48 h; series mostly up to 57.5 µM; note: nearly all actives have a fitted effect of over 55% in size
Outline: as §3

CASKI = experiment: as above; conditions: Gynecologic cancer cell panel viability, ATPlite luminescence, 48 h; series mostly up to 57.5 µM
Outline: as §3

HACAT [2] = experiment: qHTS assay to identify novel small-molecules to repurpose for Merkel cell carcinoma treatment (AID 1296009); conditions: MCC and control cell lines, CellTiter-Glo viability, 72 h; at 44.8 µM (top of the series) unless noted; note: nearly all actives have a fitted effect of over 60% in size
Outline: as §2

HEK293 = experiment: Cytotoxic Profiling of Annotated Libraries Using Quantitative High-Throughput Screening (AID 1296008); conditions: Five cell lines viability, CellTiter-Glo ATP luminescence, 48-72 h; max response: hits give low values; note: nearly all actives have a fitted effect of over 60% in size
Outline: as §1

CAOV3 = experiment: Primary qHTS to identify gynecologic anti-cancer compounds using libraries of approved drugs and bioactive compounds (AID 1345084); conditions: Gynecologic cancer cell panel viability, ATPlite luminescence, 48 h; series mostly up to 57.5 µM; note: nearly all actives have a fitted effect of over 55% in size
Outline: as §3
Potency is the fitted concentration of half-maximal effect.

CSc1ccc2c(c1)N(CCC1CCCCN1C)c1ccccc1S2 (stereo unspecified)
Potency (W2): 6.75 µM (active)
max response (KB-3-1): -7.5%
Potency (MCC-13): 26.6 µM (active)
Potency (MKL-1): 11.9 µM (active)
Potency (MKL-2): 3.35 µM (active)
Potency (UISO): 26.6 µM (active)
Potency (WaGa): 23.7 µM (active)
Potency (Es-2): inactive
Potency (HeLa): inactive

CCN(CC)CCSC(=O)C(c1ccccc1)c1ccccc1
max response (CRL-7250): -12.1%
max response (HaCat [1]): -3.95%
max response (KB-3-1): 12.2% and -4.64%
max response (NIH3T3): -1.72%
Potency (MCC-13): inactive
Potency (MCC-26): inactive
Potency (MKL-1): inactive
Potency (UISO): inactive
Potency (C33A): inactive
Potency (CASKI): inactive
Potency (Es-2): inactive
Potency (HeLa): inactive

CC(=O)OCC(=O)[C@@]1(O)CC[C@H]2[C@@H]3CCC4=CC(=O)CC[C@]4(C)[C@H]3C(=O)C[C@@]21C
Potency (C33A): inactive
Potency (CASKI): inactive
Potency (Es-2): inactive
Potency (HeLa): inactive

CN1CCN(C2Cc3ccccc3Sc3ccc(Cl)cc32)CC1 (stereo unspecified)
Potency (W2): 3.79 µM (active)
max response (CRL-7250): -15.1%
outcome (HaCat [1]): inactive
max response (KB-3-1): 6.06%
max response (NIH3T3): -9.64%
outcome (HACAT [2]): inactive
Potency (MCC-13): inactive
Potency (MCC-26): inactive
Potency (MKL-1): 26.6 µM (active)
Potency (MKL-2): 26.6 µM (active)
Potency (UISO): 23.7 µM (active)
Potency (WaGa): 23.7 µM (active)
Potency (C33A): inactive
Potency (CASKI): inactive
Potency (Es-2): inactive
Potency (HeLa): inactive

OCCN1CCN(CCCN2c3ccccc3Sc3ccc(Cl)cc32)CC1
Potency (W2): 3.22 µM (active)
Potency (HEK293): 11.9 µM (active)
max response (KB-3-1): -16%
Potency (MCC-26): 26.6 µM (active)
Potency (UISO): 26.6 µM (active)
Potency (C33A): 20 µM (active)
Potency (CAOV3): 25.1 µM (active)
Potency (CASKI): 25.1 µM (active)
Potency (HeLa): inactive

CC(=O)Oc1ccc(C2(c3ccc(OC(C)=O)cc3)C(=O)Nc3ccccc32)cc1
Potency (W2): inactive
max response (HEK293): 1.93%
max response (HaCat [1]): -16.5%
max response (KB-3-1): -1.67% and 11.5%
max response (NIH3T3): -14.8%
Potency (MCC-13): inactive
Potency (MCC-26): inactive
Potency (MKL-1): inactive
Potency (MKL-2): inactive
Potency (WaGa): inactive
Potency (C33A): inactive
Potency (CAOV3): inactive
Potency (CASKI): inactive
Potency (Es-2): inactive
Potency (HeLa): inactive

NC(=O)c1ncn([C@@H]2O[C@H](CO)[C@@H](O)[C@H]2O)n1
Potency (CAOV3): inactive
Potency (CASKI): inactive
Potency (Es-2): inactive
Potency (HeLa): inactive

CC(C)c1c(C(=O)Nc2ccccc2)c(-c2ccccc2)c(-c2ccc(F)cc2)n1CC[C@@H](O)C[C@@H](O)CC(=O)O
Potency (CRL-7250): 6.68 µM (active) and 2.73 µM (active)
max response (KB-3-1): -3.5%
max response (NIH3T3): -9.75% and 4.05%
Potency (MCC-13): 23.7 µM (active)
Potency (MKL-1): 3.35 µM (active)
Potency (MKL-2): 2.66 µM (active)
Potency (UISO): 10.6 µM (active)
Potency (WaGa): 7.5 µM (active)
Potency (C33A): inactive
Potency (CASKI): inactive
Potency (Es-2): inactive
Potency (HeLa): inactive
